Common to all, as to assay: log2 ratio of Biotin-Ahx-Ub-VS probe labelling (fragment/DMSO); higher = less target engagement (more negative = stronger competition), active = hit call of the paper (q ≤ 0.05, log2 ratio ≤ -1)
Conditions in all cases: compound concentration: 200 uM; treatment time: 3 h

For one experiment, the target named is T1, OTUD6B (UniProt Q8N6M0).
T1 sequence (whole entry): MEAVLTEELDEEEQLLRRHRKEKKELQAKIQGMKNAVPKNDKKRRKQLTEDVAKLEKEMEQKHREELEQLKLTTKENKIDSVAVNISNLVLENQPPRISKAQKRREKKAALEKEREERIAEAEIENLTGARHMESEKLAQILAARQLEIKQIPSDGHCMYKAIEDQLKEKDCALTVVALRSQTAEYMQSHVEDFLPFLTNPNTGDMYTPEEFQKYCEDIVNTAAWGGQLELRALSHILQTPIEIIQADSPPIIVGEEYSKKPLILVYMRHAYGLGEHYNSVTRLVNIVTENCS
An outline of the steps:
(§1)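 Labelled DUBs were enriched with NeutrAvidin, digested with LysC and trypsin, and run by diaPASEF LC-MS/MS. The labelling used Biotin-Ahx-Ub-VS at 0.5 µM final for 1 h on HEK293T lysate (495 µg per sample) previously treated in triplicate with fragment at 200 µM or vehicle for 3 h. Values are average log2 fragment/vehicle ratios by unpaired t-test on global-median-normalised Spectronaut quantities of proteins with ≥2 unique peptides.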

The target in a further experiment is T2, OTUD7B (UniProt Q6GQQ9).
T2 sequence (whole entry): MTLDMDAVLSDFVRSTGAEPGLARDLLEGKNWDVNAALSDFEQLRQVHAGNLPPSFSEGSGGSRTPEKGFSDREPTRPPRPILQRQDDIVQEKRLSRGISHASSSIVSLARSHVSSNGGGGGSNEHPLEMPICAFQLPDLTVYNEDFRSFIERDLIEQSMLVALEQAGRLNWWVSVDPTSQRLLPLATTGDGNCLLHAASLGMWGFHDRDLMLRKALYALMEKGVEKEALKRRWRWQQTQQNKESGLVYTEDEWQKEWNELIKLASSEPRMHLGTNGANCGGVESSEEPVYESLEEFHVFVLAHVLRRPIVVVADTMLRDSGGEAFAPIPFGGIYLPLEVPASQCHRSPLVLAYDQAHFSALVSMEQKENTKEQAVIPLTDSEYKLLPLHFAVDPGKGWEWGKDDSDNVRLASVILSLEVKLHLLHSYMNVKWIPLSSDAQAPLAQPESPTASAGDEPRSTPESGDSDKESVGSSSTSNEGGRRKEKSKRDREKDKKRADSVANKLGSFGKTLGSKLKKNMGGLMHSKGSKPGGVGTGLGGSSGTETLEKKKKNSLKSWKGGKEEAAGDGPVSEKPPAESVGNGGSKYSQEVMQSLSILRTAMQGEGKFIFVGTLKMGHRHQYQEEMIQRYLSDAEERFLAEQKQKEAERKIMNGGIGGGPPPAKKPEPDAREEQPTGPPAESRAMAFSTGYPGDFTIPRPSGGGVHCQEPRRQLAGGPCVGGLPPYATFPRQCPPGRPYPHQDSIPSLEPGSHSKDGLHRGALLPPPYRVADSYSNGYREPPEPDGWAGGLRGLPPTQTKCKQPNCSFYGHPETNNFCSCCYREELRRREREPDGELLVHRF
The method in brief:
as §1

The next experiment deals with PRPF8 (UniProt Q6P2Q9). The method in brief:
as §1

The next experiment has as its target T3, PSMD7 (UniProt P51665).
T3 sequence (whole entry): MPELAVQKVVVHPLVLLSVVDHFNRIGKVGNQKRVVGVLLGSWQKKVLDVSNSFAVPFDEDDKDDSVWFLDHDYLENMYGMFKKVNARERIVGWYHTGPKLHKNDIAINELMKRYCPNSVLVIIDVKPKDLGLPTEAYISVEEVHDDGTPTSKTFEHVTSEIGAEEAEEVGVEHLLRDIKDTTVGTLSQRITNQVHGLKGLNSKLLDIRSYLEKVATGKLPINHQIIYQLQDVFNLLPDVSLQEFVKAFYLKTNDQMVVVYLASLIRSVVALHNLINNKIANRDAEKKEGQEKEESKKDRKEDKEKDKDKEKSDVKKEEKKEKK
An outline of the steps: as §1

In the next experiment the target is UCHL1 (UniProt P09936). An outline of the steps: as §1
UCHL1, sequence (P09936 whole entry, looked up): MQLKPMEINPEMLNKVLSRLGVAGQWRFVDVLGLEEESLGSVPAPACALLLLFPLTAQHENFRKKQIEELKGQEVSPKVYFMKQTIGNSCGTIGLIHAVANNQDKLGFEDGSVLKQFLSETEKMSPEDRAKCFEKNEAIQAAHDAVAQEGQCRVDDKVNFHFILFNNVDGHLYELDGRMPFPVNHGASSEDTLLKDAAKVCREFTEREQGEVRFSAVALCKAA
Another experiment deals with T4, UCHL3 (UniProt P15374).
T4 sequence (whole entry): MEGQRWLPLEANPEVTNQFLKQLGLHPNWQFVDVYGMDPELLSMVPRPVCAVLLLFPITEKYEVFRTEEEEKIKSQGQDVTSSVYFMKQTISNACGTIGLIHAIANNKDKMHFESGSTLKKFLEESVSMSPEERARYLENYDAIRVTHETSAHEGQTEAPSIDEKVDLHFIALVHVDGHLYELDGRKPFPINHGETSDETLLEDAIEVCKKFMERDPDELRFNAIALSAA
An outline of the steps: as §1

The next experiment has as its target T5, UCHL5 (UniProt Q9Y5K5).
T5 sequence (whole entry): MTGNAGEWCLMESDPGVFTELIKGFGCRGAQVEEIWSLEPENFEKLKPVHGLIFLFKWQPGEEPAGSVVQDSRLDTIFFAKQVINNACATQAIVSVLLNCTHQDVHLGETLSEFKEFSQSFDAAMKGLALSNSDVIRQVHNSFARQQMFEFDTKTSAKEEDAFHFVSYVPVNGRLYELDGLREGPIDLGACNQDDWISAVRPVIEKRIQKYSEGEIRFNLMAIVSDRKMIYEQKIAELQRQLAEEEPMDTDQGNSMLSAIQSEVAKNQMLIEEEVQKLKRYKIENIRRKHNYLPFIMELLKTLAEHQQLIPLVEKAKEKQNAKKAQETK
An outline of the steps: as §1

A further experiment has as its target USP10 (UniProt Q14694). The method in brief:
as §1

Another experiment addresses T6, USP15 (UniProt Q9Y4E8).
T6 sequence (whole entry): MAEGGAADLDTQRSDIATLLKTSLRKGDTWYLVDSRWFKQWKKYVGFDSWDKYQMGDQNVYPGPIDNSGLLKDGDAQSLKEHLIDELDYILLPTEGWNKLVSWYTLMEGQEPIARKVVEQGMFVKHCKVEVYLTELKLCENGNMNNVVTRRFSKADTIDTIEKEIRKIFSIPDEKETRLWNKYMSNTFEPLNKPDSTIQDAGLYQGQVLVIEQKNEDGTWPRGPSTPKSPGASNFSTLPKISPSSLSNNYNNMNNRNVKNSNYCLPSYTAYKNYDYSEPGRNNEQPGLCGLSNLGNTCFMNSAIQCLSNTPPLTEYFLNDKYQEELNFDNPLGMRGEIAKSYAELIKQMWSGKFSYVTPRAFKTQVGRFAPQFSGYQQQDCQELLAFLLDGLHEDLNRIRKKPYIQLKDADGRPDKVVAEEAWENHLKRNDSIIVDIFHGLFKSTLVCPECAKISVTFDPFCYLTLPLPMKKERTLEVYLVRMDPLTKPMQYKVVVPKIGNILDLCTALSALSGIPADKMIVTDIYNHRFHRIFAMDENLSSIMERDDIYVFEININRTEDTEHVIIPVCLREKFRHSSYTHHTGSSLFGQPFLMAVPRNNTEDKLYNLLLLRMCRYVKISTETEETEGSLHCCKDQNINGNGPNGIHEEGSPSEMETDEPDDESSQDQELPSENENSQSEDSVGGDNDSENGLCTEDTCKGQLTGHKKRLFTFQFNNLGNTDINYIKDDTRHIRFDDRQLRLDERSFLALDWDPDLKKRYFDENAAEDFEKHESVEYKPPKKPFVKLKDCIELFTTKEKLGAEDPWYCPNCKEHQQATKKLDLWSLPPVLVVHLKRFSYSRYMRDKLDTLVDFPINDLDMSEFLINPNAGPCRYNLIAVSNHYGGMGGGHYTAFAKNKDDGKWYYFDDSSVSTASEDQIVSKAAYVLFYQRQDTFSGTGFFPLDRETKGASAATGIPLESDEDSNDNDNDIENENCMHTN
An outline of the steps: as §1

The target of another experiment is USP16 (UniProt Q9Y5T5). The method in brief: as §1
USP16, sequence (Q9Y5T5 whole entry, looked up): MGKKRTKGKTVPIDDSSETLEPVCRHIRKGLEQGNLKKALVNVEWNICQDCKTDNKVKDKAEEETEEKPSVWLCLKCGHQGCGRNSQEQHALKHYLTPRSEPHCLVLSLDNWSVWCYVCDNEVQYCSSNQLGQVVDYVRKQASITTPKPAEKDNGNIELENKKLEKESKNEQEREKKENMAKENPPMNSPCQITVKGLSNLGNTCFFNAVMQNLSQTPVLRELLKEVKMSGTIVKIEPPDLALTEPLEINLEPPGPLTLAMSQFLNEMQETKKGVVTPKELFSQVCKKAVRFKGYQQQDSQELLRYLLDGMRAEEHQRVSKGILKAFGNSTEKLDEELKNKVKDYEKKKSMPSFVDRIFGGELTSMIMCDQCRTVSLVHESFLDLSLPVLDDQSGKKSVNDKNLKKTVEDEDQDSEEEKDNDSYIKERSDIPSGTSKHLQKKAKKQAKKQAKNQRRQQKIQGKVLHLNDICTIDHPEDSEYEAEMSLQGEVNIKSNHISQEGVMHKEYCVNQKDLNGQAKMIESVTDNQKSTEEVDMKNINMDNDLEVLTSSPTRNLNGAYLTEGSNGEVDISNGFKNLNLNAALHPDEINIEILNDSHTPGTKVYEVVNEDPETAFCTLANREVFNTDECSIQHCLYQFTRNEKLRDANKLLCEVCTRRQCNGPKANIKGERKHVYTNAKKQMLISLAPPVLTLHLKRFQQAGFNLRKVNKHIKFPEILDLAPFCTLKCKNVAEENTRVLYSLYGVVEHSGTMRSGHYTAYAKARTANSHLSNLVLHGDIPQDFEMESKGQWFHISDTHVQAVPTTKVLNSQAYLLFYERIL

A number with no mark means an inactive call.

USP10, sequence (Q14694 whole entry): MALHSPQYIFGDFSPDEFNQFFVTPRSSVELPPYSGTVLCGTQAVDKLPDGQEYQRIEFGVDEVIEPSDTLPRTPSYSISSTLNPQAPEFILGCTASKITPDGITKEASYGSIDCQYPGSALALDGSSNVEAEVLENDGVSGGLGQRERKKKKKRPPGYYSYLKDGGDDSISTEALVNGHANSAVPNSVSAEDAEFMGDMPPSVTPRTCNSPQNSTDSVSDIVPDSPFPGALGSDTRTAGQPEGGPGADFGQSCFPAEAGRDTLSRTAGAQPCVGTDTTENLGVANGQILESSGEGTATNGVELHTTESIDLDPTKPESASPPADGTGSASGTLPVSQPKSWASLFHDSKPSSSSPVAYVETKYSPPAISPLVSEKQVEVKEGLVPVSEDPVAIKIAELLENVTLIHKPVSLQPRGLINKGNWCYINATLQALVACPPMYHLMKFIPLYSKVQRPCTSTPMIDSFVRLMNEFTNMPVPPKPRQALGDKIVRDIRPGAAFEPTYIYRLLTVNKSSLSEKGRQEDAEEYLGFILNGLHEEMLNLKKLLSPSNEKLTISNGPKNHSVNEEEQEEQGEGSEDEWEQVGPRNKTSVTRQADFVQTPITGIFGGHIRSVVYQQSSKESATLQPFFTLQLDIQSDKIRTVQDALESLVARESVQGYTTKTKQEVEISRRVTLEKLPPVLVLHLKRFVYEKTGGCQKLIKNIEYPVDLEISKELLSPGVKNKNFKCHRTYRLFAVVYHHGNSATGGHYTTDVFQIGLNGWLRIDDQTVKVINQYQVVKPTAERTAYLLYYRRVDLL

With `O=C(CCl)N1CCOC2(CCC2)CC1`, the “log2 ratio of Biotin-Ahx-Ub-VS probe labelling” value (from here on “log2 ratio”) with OTUD6B was -0.0124; in the experiment with OTUD7B, -0.961; in the experiment with PRPF8, -0.071; with PSMD7, -0.283; in the experiment with UCHL1 it was -1.35 (active); with UCHL3 it was 0.146. For the same compound, the “log2 ratio” value in the experiment with UCHL5 is -0.0451; in the experiment with USP10, -0.118; with USP15, -0.447; with USP16, 0.117.

Consider `Cl.O=C(CCl)NCCN1CCc2ccccc21`, for which the “log2 ratio” value in the experiment with OTUD6B is -0.983; with OTUD7B it was -0.675; in the experiment with PRPF8 it was 0.014; in the experiment with PSMD7 it was -0.0696; with UCHL1, -2.25 (active); with UCHL3, -0.556. Moreover, the “log2 ratio” value was -1.03 (active) with UCHL5, -0.344 with USP10, -0.991 with USP15 and -0.252 in the experiment with USP16.

As for `O=C(CCl)N1CCc2nc[nH]c2C1c1ccc(Cl)cc1` (stereo not given), the “log2 ratio” value with OTUD6B was -0.263; in the experiment with OTUD7B, -1.05 (active); with PRPF8, -0.0118; with PSMD7, -0.165; with UCHL1, -0.466; in the experiment with UCHL3, 0.28. Besides, the “log2 ratio” value is -0.221 in the experiment with UCHL5, -0.161 with USP10, -0.182 with USP15 and -0.287 with USP16.

Take `O=C(CCl)Nc1cc2c(cc1Cl)OCCO2`: the “log2 ratio” value in the experiment with OTUD6B is -0.0652; in the experiment with OTUD7B, -0.567; in the experiment with PRPF8 it was 0.0189; with PSMD7, -0.149; in the experiment with UCHL1, -1.2 (active); with UCHL3, 0.196. For the same compound, the “log2 ratio” value is -0.407 in the experiment with UCHL5, -0.000247 with USP10, -0.202 in the experiment with USP15 and 0.406 with USP16.

Turning to `Cl.O=C(CCl)N[C@H]1C[C@@H](n2cccn2)C1`, the “log2 ratio” value was -0.0562 with OTUD6B; -0.797 with OTUD7B; 0.13 in the experiment with PRPF8; 0.118 with PSMD7; -1.11 with UCHL1; 0.478 with UCHL3. Moreover, the “log2 ratio” value with UCHL5 was -0.14; in the experiment with USP10, 0.0484; with USP15, -0.22; with USP16 it was 0.0253.

As for `NC(=O)C1CCCCN1C(=O)CCl` (stereo not given), the “log2 ratio” value with OTUD6B was -0.175; with OTUD7B, -1.65 (active); with PRPF8 it was -0.153; with PSMD7, -0.146; with UCHL1 it was -1.52 (active); in the experiment with UCHL3 it was 0.215. Further, the “log2 ratio” value with UCHL5 is -0.42; with USP10, -0.0331; with USP15 it was -0.0982; with USP16 it was 0.0843.

`Cc1cc(C(=O)NC2CCN(C(=O)CCl)CC2)no1`: the “log2 ratio” value with OTUD6B is -0.173; in the experiment with OTUD7B, -0.263; in the experiment with PRPF8, -0.0374; with PSMD7, -0.0768; in the experiment with UCHL1 it was -1.58 (active); in the experiment with UCHL3, 0.336. For the same compound, the “log2 ratio” value in the experiment with UCHL5 was -0.135; with USP10, -0.197; in the experiment with USP15 it was -0.252; with USP16, 0.021.

The record behind these values is the supplement of paper PMC11732987, “Enantioselective OTUD7B fragment discovery through chemoproteomics screening and high-throughput optimisation” (Communications Chemistry, 2025).
